Screening data: PubChem, several laboratories
E coli growth-1: reduces bacterial viability in AddAB counter-screen | E. coli V3065 growth, OD600 absorbance, 18 h | inhibition, % at 11.9 µM | hit rate 0.27% among 330,000 | AID 449728;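 active = inhibition above the campaign's mean inhibition across all tested compounds plus 3 SD, cut at about 9.9% in these data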;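 note: uninfected addAB+ strain grown without phage in ampicillin broth; 0% = DMSO wells and 100% = ciprofloxacin 0.95 µg/ml wells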
AddAB inh: less growth of phage-infected E. coli with AddAB. inhibition, % at 11.9 µM. hit rate 0.29% among 330,000. AID 435030. E. coli expressing H. pylori AddAB, absorbance growth; in the data active = inhibition above about 12%;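 note: 0% = vehicle wells of infected cells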
Tat transport: E. coli Tat transport inhibition | E. coli MC4100 TorA-mCherry Tat export, fluorescence | inhibition, % at 10 µM | hit rate 0.036% among 340,000 | AID 488895;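 active = mean replicate inhibition at least 50% and at least half of replicates individually reaching 50%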;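 note: exported cargo escapes ClpAP degradation while cytoplasmic cargo is degraded and loses fluorescence; 0% = median of neutral control wells and 100% = median of NaSCN control wells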
E coli growth-2: inhibitors of Escherichia coli growth. hit rate 0.21% among 330,000. OD600 absorbance (concentration not given with the values). OD600, 23 h; active compounds read low;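 active = OD600 absorbance below the run mean of sample wells minus 3.6 SD, in any replicate, cut at about 0.56 in these data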
phage Ecoli inh: E. coli growth loss with phage present; growth absorbance; inhibition, % at 11.9 µM; hit rate 0.26% among 360,000; AID 651602; in the data active = inhibition above about 11%
AddAB confirm: confirmation screen: growth loss of phage-infected E. coli expressing H. pylori AddAB; shares compounds with AddAB inh; E. coli V3065 expressing H. pylori AddAB, T4 phage, OD; T4 phage with gene 2 nonsense mutations; inhibition, % at 11.9 µM; hit rate 64% among 880;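 active = mean inhibition above a set limit taken from the earlier primary screen, cut at about 13% in these data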;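 note: higher means less bacterial growth since AddAB block lets phage replicate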
RecBCD counter: AddAB counter-screen: growth loss of RecBCD+ E. coli infected with mutant T4 phage | hit rate 73% among 880 | inhibition, % at 11.9 µM | shares compounds with AddAB inh | E. coli V66 + mutant T4 phage, OD growth | AID 488955;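 active = mean inhibition above the mean of solvent-only control wells plus 3 SD, cut at about 4% in these data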;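 note: optical density read after an 18 h incubation at 37 °C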
bact viab count: reduces bacterial viability, AddAB inhibitor counter-screen. hit rate 35% among 880. shares compounds with AddAB inh. AID 488956. inhibition, % at 11.9 µM. absorbance (AddAB counterscreen); in the data active = inhibition above about 25%
RecBCD conf: confirmation: growth loss of phage-infected RecBCD+ E. coli (RecBCD inhibitor screen). E. coli V66 + T4 2- phage, growth OD. shares compounds with phage Ecoli inh. inhibition, % at 11.9 µM. hit rate 45% among 890;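 active = mean inhibition over triplicates exceeding the hit threshold derived in the original primary screen, cut at about 11% in these data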
Ecoli viability: counter-screen for RecBCD inhibitors: inhibitors of bacterial viability; shares compounds with phage Ecoli inh; E. coli viability, absorbance (OD) growth; inhibition, % at 11.9 µM; hit rate 29% among 890; AID 651983; in the data active = inhibition above about 20%;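 note: E. coli strain V66 grown with compound alone and no phage infection; 0% = bacteria with DMSO vehicle only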
AddAB phage OD: growth loss of phage-infected AddAB E. coli, RecBCD counter-screen; shares compounds with phage Ecoli inh; E. coli expressing H. pylori AddAB + T4 phage, OD growth; gene 2 mutant T4, recBCD-deleted host; inhibition, % at 11.9 µM; hit rate 45% among 890; AID 651984;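 active = mean inhibition above the solvent-only control wells' mean plus 3 SD, cut at about 22% in these data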;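 note: higher means less bacterial growth from phage killing when AddAB is blocked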
Numbers without * were called inactive; nt = no result given. Compounds with a hit are over-represented: about 0.51% of the library has one in this group of screens.

SMILES	E coli growth-1	AddAB inh	Tat transport	E coli growth-2	phage Ecoli inh	AddAB confirm	RecBCD counter	bact viab count	RecBCD conf	Ecoli viability	AddAB phage OD
O=C1c2ccccc2C2=Nc3ccccc3SC(c3ccc(Cl)cc3)C12 (stereo not given)	35.6*	24.5*	-57.2	0.655	22.1*	38.9*	29.6*	51.7*	18.2*	15.6	42.3*
O=C(O)/C=C/c1ccc([N+](=O)[O-])o1	72.6*	46.4*	13.8	0.401*	18.1*	101.4*	16.5*	77.1*	19.5*	19.5	101.3*
Cc1ccsc1C=NNC(=O)CSCc1ccc(Cl)cc1	nt	nt	nt	0.731	nt	nt	nt	nt	nt	nt	nt
CC(C)c1cc(C(C)C)c(S(=O)(=O)N2c3ccccc3[C@@]3(Br)CC4C(=O)NC(Cc5ccccc5)C(=O)N4C23)c(C(C)C)c1 (stereo not given in full)	nt	nt	nt	0.72	nt	nt	nt	nt	nt	nt	nt
CC(=O)N(O)CCCCCNC(=O)CCC(=O)N(O)CCCCCNC(=O)CCC(=O)N(O)CCCCCN	22.4*	18.3*	5.3	nt	17.3*	6.7	13.3*	2.7	3.4	6.8	13.6
CC(C)CN(C=Nc1sc2c(c1C#N)CCCCC2)CC(C)C	nt	nt	nt	0.668	nt	nt	nt	nt	nt	nt	nt
CCn1cc(C(=O)NCC(C)C)c(=O)c2cc(F)c(N3CCN(C)CC3)cc21	100.3*	98.9*	nt	0.0755*	86.7*	100.3*	99.5*	100.8*	90.3*	101.0*	102.1*
NC(=O)c1ccsc1NC(=O)c1ccc([N+](=O)[O-])o1	88.3*	96.5*	-10.2	0.2*	20.8*	99.8*	19.5*	68.0*	13.3*	16.0	101.4*
CC(C)n1ncc2c(C(=O)O)cc(C3CC3)nc21	-5.0	-0.1	-10.6	0.736	-1.8	nt	nt	nt	nt	nt	nt
C[C@H]1O[C@@H](n2cc(F)c(=O)[nH]c2=O)[C@H](O)[C@@H]1O	42.3*	36.1*	6.4	nt	32.3*	41.5*	25.1*	38.3*	46.6*	30.8*	52.9*
CCCCC(=O)NC(c1ccccc1OC)c1ccc2cccnc2c1O (stereo not given)	33.0*	32.2*	23.4	0.62	34.0*	30.3*	27.8*	26.7*	20.9*	24.6*	31.7*
CCCC(=O)NCCCCNC(=O)CCC	-3.0	-2.4	-3.6	0.696	2.1	nt	nt	nt	nt	nt	nt
CCC(C)NC(=O)c1cn(CC)c2cc(N3CCN(C)CC3)c(F)cc2c1=O (stereo not given)	95.1*	98.8*	nt	0.075*	94.4*	99.8*	99.2*	99.7*	98.9*	98.9*	100.2*
CCCNC(=O)c1ccc2c(=O)c(O)c(-c3ccc(Cl)c([N+](=O)[O-])c3)[nH]c2c1	11.3*	13.7*	1.9	nt	16.1*	11.4	12.9*	11.9	9.5	11.7	13.8
Cc1ccccc1NC1=C/C(=N\S(=O)(=O)c2ccc(C(=O)O)cc2)c2ccccc2C1=O	4.4	10.6	-16.4	0.641	6.0	nt	nt	nt	nt	nt	nt
O=C(Nc1ccccc1)Nc1ccc2snnc2c1	5.2	5.8	3.2	0.571	5.2	nt	nt	nt	nt	nt	nt
COc1ccc(S(=O)(=O)NN=Cc2ccc3c(c2)OCO3)c(OC)c1	nt	nt	nt	0.708	nt	nt	nt	nt	nt	nt	nt
CCn1cc(C(=O)NN)c(=O)c2cc(F)c(N3CCOCC3)cc21	1.9	-1.8	7.7	0.67	1.7	nt	nt	nt	nt	nt	nt
Nc1ncc(-c2ccc([N+](=O)[O-])cc2)cn1	37.9*	39.0*	-2.8	nt	37.5*	44.1*	36.8*	47.5*	35.2*	40.7*	51.0*
CCCCC(=O)NC(c1ccc(Cl)cc1)c1ccc2cccnc2c1O (stereo not given)	30.2*	31.5*	-5.0	nt	19.8*	29.2*	22.1*	23.2	11.6*	14.4	33.4*
CCn1cc(C(=O)NCc2ccc3c(c2)OCO3)c(=O)c2cc(F)c(N3CCN(C)CC3)cc21	97.7*	98.9*	10.3	0.0435*	16.4*	101.8*	28.5*	101.3*	17.6*	19.5	102.2*
Nc1nc(=S)c2ncn([C@@H]3O[C@H](CO)[C@@H](O)[C@H]3O)c2[nH]1	75.9*	89.2*	-25.0	nt	72.1*	90.8*	63.5*	73.1*	57.4*	74.6*	81.4*
CCn1cc(C(=O)O)c(=O)c2cc(F)c(N3CCN(C(=S)NC(=O)c4cccc(C)c4)CC3)cc21	97.6*	96.5*	28.3	0.071*	92.9*	99.6*	100.0*	99.5*	102.9*	103.3*	103.9*
COC(=O)[C@@]1(Cc2ccc(F)cc2)C2c3cc(C(=O)N4CCCC4)n(CCc4ccccn4)c3CC2CN1C(=O)c1ccccc1 (stereo not given in full)	nt	nt	nt	0.712	nt	nt	nt	nt	nt	nt	nt
Oc1ccc(CN2CCCCC2)c2cccnc12	3.5	6.6	1.0	0.683	2.8	nt	nt	nt	nt	nt	nt
SMILES	E coli growth-1	AddAB inh	Tat transport	E coli growth-2	phage Ecoli inh	AddAB confirm	RecBCD counter	bact viab count	RecBCD conf	Ecoli viability	AddAB phage OD
C=CCc1cccc(C=NNC(=O)CCC(=O)Nc2ccc(C)cc2)c1O	nt	nt	nt	0.75	nt	nt	nt	nt	nt	nt	nt
Nc1nc(=S)c2ncn(C3OC(CO)C(O)C3O)c2[nH]1 (stereo not given)	30.2*	25.0*	-12.0	0.521	16.6*	74.1*	27.1*	53.9*	31.5*	38.1*	55.4*
FC(F)(F)c1cccc(NC(=S)NC2CCCC2)c1	3.3	6.2	1.3	0.619	8.3	nt	nt	nt	nt	nt	nt
CCOCCCNc1ncnc2c1[nH]c1ccccc12	1.7	3.4	-1.1	0.692	2.5	nt	nt	nt	nt	nt	nt
CCCC(=O)NC(c1ccc(Cl)cc1)c1ccc2cccnc2c1O (stereo not given)	28.0*	18.7*	-9.5	nt	18.4*	24.4*	22.9*	23.6	15.5*	19.5	26.6*
Nc1ncn([C@@H]2O[C@H](CO)[C@@H](O)[C@H]2O)c(=O)n1	93.2*	95.6*	-1.8	nt	61.7*	90.6*	28.9*	94.2*	47.7*	56.1*	102.7*
O=C(NN=Cc1ccc2c(c1)OCO2)c1cc(-c2ccccc2Cl)nc2ccccc12	nt	nt	nt	0.681	nt	nt	nt	nt	nt	nt	nt
O=C(NC(NC(=S)Nc1ccc(Cl)cc1)C(Cl)(Cl)Cl)c1ccco1 (stereo not given)	15.4*	18.2*	-52.5	nt	20.3*	14.0*	18.4*	18.3	10.1	14.9	16.3
Cc1ccc(C=NNC(=O)c2nnn(-c3nonc3N)c2CSc2ccccc2)cc1	nt	nt	nt	0.68	nt	nt	nt	nt	nt	nt	nt
Cc1cc(C(=O)NC(c2ccccc2)[C@@]2(C)CC2C(C)C(=O)Nc2ccc3ccccc3c2)no1 (stereo not given in full)	nt	nt	nt	0.679	nt	nt	nt	nt	nt	nt	nt
CCCCn1c(CNC(=O)CC)nc2ccccc21	-2.3	0.7	-9.0	0.724	1.9	nt	nt	nt	nt	nt	nt
CC(C(N)C(=O)NC(C(=O)O)C1OC(n2ccc(=O)[nH]c2=O)C(O)C1O)C(O)c1ccc(O)cn1 (stereo not given)	nt	nt	nt	0.68	nt	nt	nt	nt	nt	nt	nt
O=C1C2C3C=CC(C4CC34)C2C(=O)N1/N=C/c1ccc([N+](=O)[O-])o1 (stereo not given)	3.4	7.4	-4.4	nt	6.6	nt	nt	nt	nt	nt	nt
C#CCNC(=O)C1=CC(c2ccc(C(F)(F)F)cc2)CC(OCCCCO)O1 (stereo not given)	nt	nt	nt	0.642	nt	nt	nt	nt	nt	nt	nt
